USP30 inh – inhibitors of human USP30 deubiquitinase; purified USP30, Ub-rhodamine cleavage fluorescence; inhibition, % at 25 µM; 5.3% of 47,000 active; AID 1645860
Target sequence (Q70CQ3 whole entry, looked up): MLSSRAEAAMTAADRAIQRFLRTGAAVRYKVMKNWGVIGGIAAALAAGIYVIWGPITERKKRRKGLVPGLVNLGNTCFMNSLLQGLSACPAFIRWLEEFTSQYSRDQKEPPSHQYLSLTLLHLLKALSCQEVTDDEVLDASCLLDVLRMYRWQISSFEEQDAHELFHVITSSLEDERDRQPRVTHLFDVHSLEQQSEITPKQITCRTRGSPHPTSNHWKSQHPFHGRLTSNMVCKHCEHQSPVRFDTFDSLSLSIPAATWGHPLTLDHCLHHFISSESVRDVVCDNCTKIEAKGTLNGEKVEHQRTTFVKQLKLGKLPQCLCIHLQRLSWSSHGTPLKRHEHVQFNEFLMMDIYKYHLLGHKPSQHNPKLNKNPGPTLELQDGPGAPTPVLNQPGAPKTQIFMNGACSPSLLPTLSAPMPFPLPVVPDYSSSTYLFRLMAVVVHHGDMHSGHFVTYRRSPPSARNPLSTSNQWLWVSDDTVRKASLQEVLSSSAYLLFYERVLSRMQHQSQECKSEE
USP17 inh – blocks human USP17 ubiquitin-rhodamine cleavage; A8MUK1; purified USP17, Ub-rhodamine cleavage fluorescence, 3 h; inhibition, % at 50 µM; 6.5% of 47,000 active; AID 1645855
OTUD3 block – human OTUD3 deubiquitinase inhibition; 0.7% of 47,000 active; purified OTUD3, Ub-rhodamine fluorescence, 2 h; Q5T2D3; inhibition, % at 25 µM; AID 1645858
USP28 block – blocks human USP28 ubiquitin-rhodamine cleavage. Q96RU2. purified USP28, Ub-rhodamine cleavage fluorescence, 30 min. inhibition, % at 25 µM. 3% of 47,000 active
Each line names hits and unclear results; the compound was inactive in the other large screens. Most compounds without a hit are left out; they make up all but 11% or so of the library. Rule as the data show it: active = inhibition above about 30%; inactive = the rest.

N#Cc1cccc(NC(=O)N2C[C@H]3CN(C(=O)c4ccccc4)CC[C@H]32)c1	none
COc1ccc(NC(=O)Cn2c(=O)n(CCC(=O)NC3CCCC3)c(=O)c3ccccc32)cc1Cl	none
COc1ccc(OC)c(NC(=O)CN2CCC(c3nc4ccccc4[nH]3)CC2)c1	none
O=C1CC(O)C(O)c2cccc(O)c21 (stereo not drawn)	USP17 inh 90, USP28 block 34
O=C(Cn1nc(-c2ccco2)ccc1=O)Nc1cccc(Br)c1	USP17 inh 37
CC(=O)Nc1ccc([C@H]2OCC(=O)N(C3CCOCC3)[C@@H]2CO)cc1	USP30 inh 51
CCCNC(=O)c1c(N2CCCC2=O)c2cc(OC)ccc2n1C	none
Cc1c(Cl)cccc1NC(=O)CN1c2ccccc2S(=O)(=O)c2ccccc21	none (no result: USP30 inh, USP28 block)
CCOc1ccc([C@@H]2c3c(C)nn(-c4ccccc4)c3NC(=O)[C@H]2NC(=O)c2cccc(C)c2)cc1	none
Cc1cccc(C(=O)OCC(=O)c2ccc3c(c2)OCCO3)c1O	none
O=c1[nH]c(-c2ccncc2)nc2c1CCN(Cc1cccc(Cl)c1)C2	none
Cc1nc2nnc3ccc(C(=O)NC(C)C)cc3c2n1CCN(C)C	none
Cn1cccc1C(=O)NC1CC(=O)N(c2ccc3c(c2)OCO3)C1 (stereo not drawn)	none
CC(C)(Oc1ccc(Cl)cc1)C(=O)NCc1nnnn1-c1ccc(F)cc1	USP28 block 31
CN1C[C@H]2CCN(C(=O)NCCc3c[nH]c4ccccc34)C[C@H]21	none
CC(=O)N1CCN(c2oc(-c3ccc(COc4ccc(C)cc4)o3)nc2C#N)CC1	none
Cc1ccc(CNC(=O)Cn2c(C)cc(-c3nnc(C)o3)c2C)cc1	USP17 inh 30
CC(C)=CCC[C@@](C)(O)[C@@H]1CC[C@@](C)(O)[C@H]1C	USP30 inh 33
COc1ccc(CCNC(=O)CSc2cc(=O)n(C)c3cc(Cl)ccc23)cc1OC	USP17 inh 38
CSc1cccc(NC(=O)CCc2nc3cccnc3n2Cc2ccccc2)c1	USP17 inh 48.1
O=C(Nc1ccc2c(c1)OCCO2)C1CCN(C(=O)c2cc(-c3cccnc3)n[nH]2)CC1	USP28 block 53
COc1cccc(C(=O)N2CCC(c3nc(NC4CC4)ncc3-c3cc(C)no3)CC2)c1	none
Cc1c(C(=O)NCc2ccccc2Br)cc(-c2ccccc2)n1C	USP30 inh 32
Clc1cccc(-c2nc(N3CCC4(CC3)OCCO4)nc3c2COc2ccccc2-3)c1	none
Cc1cc(-c2ccc(S(=O)(=O)NCCc3ccccc3)s2)on1	USP30 inh 35
COc1ccc(NC(=O)N(C2=NCCC2)c2ccccc2)cc1	none
CC(=O)Nc1ccc(S(=O)(=O)NCCn2c(C)cc3ccccc32)cc1	USP17 inh 34
O=C(NC1CCCCC1)C(c1ccc(F)cc1)N(C(=O)C1COc2ccccc2O1)c1ccc2c(c1)OCO2 (stereo not drawn)	none
Cc1ccc2c(c1)[nH]c1c(=O)n(Cc3cccnc3)cnc12	USP17 inh 31
CCC(C)Oc1cccc(C(=O)Nc2ccc(CN3CCOCC3)cc2)c1 (stereo not drawn)	USP28 block 80
Cc1ccc2c(c1)C(Cc1ccc(OC(C)C)cc1)C(=O)N2 (stereo not drawn)	none
O=C(c1ccc(Cl)cc1)c1c[nH]cc1-c1c(F)cccc1Cl	USP30 inh 54, USP17 inh 32
COc1cc2ncc(S(=O)(=O)c3ccc(C)cc3)c(Nc3ccc(F)cc3)c2cc1OC	USP28 block 47
COc1ccccc1Cc1nnc(-c2cnc3onc(C(C)C)c3c2)o1	none
CC1CCN(c2nc(Nc3ccc(Cl)cc3)c3cnn(C)c3n2)CC1	none
COc1ccccc1NS(=O)(=O)c1cc(NC(=O)CC(=O)c2ccc([N+](=O)[O-])cc2)ccc1C	none (no result: USP17 inh)
CCOc1cc(CNC(=O)CCC(=O)N2Cc3cccn3-c3ccccc32)ccc1OC	none
CN1CCC(NC(=O)C2CNC[C@H]2c2cccnc2)CC1 (stereo partly drawn)	none
O=S(=O)(Nc1ccccc1Cc1ccccc1)c1ccc(Cl)cc1	USP30 inh 31
COc1ccccc1CNC(=O)Cn1c(=O)c2c(ncn2CC(C)C)n(Cc2ccccc2)c1=O	USP30 inh 31
O=C(COC(=O)c1ccc2c(=O)n3c(nc2c1)CCCCC3)c1ccc2c(c1)OCCO2	none
Cc1noc(C)c1CC(=O)Nc1cccn2nc(C(C)C)nc12	none
O=c1[nH]c(=O)n(Cc2ccco2)c2c1CN(Cc1ccccc1)CN2	none
COc1ccc(OC)c(NC(=O)COC(=O)C2CC(=O)N(c3cccc(C)c3C)C2)c1 (stereo not drawn)	none
O=C(CSc1ccc2nnc(CCNS(=O)(=O)c3ccccc3)n2n1)Nc1ccc(OC(F)(F)F)cc1	none
C=C[C@@]1(C)CC[C@@]2(C)[C@@H](CC[C@]3(C)C(C)=C(O)C(=O)C[C@H]23)C1	USP30 inh 37.4, USP17 inh 42.8
COc1cc(S(=O)(=O)N2CCC(c3nc4c(nnn4Cc4cccc(F)c4)c(=O)[nH]3)CC2)ccc1-n1cnnn1	none
CCn1cc2nc(SCC(=O)NC3CCCC3)n(Cc3ccc(C)cc3)c(=O)c2n1	USP30 inh 70, USP17 inh 63
O=C(Nc1cccc(Cl)c1)N1CCC(c2cc(-c3ccco3)n[nH]2)CC1	USP17 inh 64, OTUD3 block 33, USP28 block 39
Cn1c(C(=O)NCCCN2CCCCC2)c(N2CCCC2=O)c2cc(F)ccc21	none
O=C(COc1ccc(Cl)cc1Cl)Nc1ccccc1-c1nc2ccccc2[nH]1	USP17 inh 84
Cc1ccc(C(=O)c2cn(CC(=O)Nc3ccccc3C)c3ccc(C)cc3c2=O)cc1	USP17 inh 40.3
CCS(=O)(=O)N1CCN(c2ccc(NCc3ccccc3)nn2)CC1	none
COc1ccc(C(C)(C)C)cc1NS(=O)(=O)c1ccc(NC(C)=O)cc1	none
COc1ccc(S(=O)(=O)c2c(C)c(C)n(C(C)C)c2NC(=O)c2ccccc2F)cc1	USP17 inh 30.8
Cc1ccc(CNC(=O)c2cnn(-c3ccc([N+](=O)[O-])cc3)c2C2CCNCC2)cc1	USP30 inh 44
COc1ccc(-n2nnc(C(=O)Nc3ccc(F)cc3)c2C)cc1	USP17 inh 50
COc1ccc(C2=C(NCCc3ccc(S(N)(=O)=O)cc3)c3ccccc3C2=O)cc1	USP30 inh 49, USP28 block 31
COc1ccc(NC(=O)c2ccc3c(c2)C2C4CCC(C4)C2C(c2ccccc2)N3)cc1 (stereo not drawn)	USP30 inh 39
COc1ccc(NC(=O)c2sc3ncn(CC(=O)N4CCN(c5ccccn5)CC4)c(=O)c3c2C)cc1OC	none
O=C(CS(=O)(=O)c1ccc(F)cc1)Nc1ccc(-c2nc3ccccc3s2)c(O)c1	USP17 inh 37
O=S(=O)(Nc1cccn2cnnc12)c1ccc2c(c1)OCCO2	none
CCOc1ccccc1NC(=O)C(OC(=O)c1ccc(OCC(=O)Nc2ccc(OC)cc2)c(OC)c1)c1ccccc1 (stereo not drawn)	none
COc1cccc(CN2CCC3(CC2)OC(C(=O)N2CCOCC2)Cn2ccnc23)c1 (stereo not drawn)	none
Cc1noc(-c2ccc3nnc(CC(=O)Nc4ccc(F)c(C)c4)n3c2)n1	none
Cc1cccc(NC(=O)Cn2c(C)nc3c(c2=O)CCN(Cc2ccccc2)C3)c1C	USP17 inh 30
COc1cccc(CNC(=O)CCCCCn2c(=O)[nH]c3ccccc3c2=O)c1	USP30 inh 41

Screens as filed in PubChem BioAssay.
